Screening data: PubChem BioAssay, National Center for Advancing Translational Sciences (NCATS)
KB-V1 cytotox = KB-V1 MDR subline cytotoxicity; KB-V1 MDR cells viability, CellTiter-Glo, 72 h; Potency, µM (top dose mostly 46.1 µM), hits mostly cytotoxic; 3.4% of 400,000 active; note: % is set by controls: 0 for no effect and ±100 for the full control effect; nearly all actives have a fitted effect of over 60% in size
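Compound-treated KB-V1 multidrug-resistant cells, 72 h, 37 degrees C; viability by CellTiter-Glo. Fitted qHTS curves give the values.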
SW480 rerep = inducers of DNA re-replication in SW480 colon cancer cells. 1.8% of 340,000 active. Potency, µM (highest dose often 46.1 µM), without a hit: at the highest dose re-replication activation, usual class: activators. SW480 DNA re-replication, Hoechst DNA content imaging, 48 h. AID 624297; note: % of control where 0% means no effect; nearly all actives have a fitted effect of over 55% in size
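Hoechst fluorescence of nuclei (405 nm excitation, 500-530 nm emission) measured by plate-scanning imager after 48 hr compound exposure at 37 C; re-replication scored as increased number of nuclei with elevated intensity.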
MCF10A rereplic = DNA re-replication induction in MCF 10a cells. MCF 10A DNA re-replication, Hoechst nuclear intensity, 48 h. Potency, µM (highest dose often 46.1 µM), inactives show top-dose activity, positive = re-replication, actives largely listed as activators. 2.9% of 350,000 active; note: % of control where 0% means no effect; nearly all actives have a fitted effect of over 50% in size
12-LOX inh = ALOX12 (human) lipoxygenase inhibition; 1.1% of 580,000 active; P18054; Potency, µM (top dose mostly 108 µM), without a hit: at the top dose activity change, negative = inhibition, most hits filed as inhibitors; purified 12hLO, xylenol orange hydroperoxide absorbance; note: % is set by controls: 0 for no effect and ±100 for the full control effect
Target sequence (P18054 whole entry, looked up): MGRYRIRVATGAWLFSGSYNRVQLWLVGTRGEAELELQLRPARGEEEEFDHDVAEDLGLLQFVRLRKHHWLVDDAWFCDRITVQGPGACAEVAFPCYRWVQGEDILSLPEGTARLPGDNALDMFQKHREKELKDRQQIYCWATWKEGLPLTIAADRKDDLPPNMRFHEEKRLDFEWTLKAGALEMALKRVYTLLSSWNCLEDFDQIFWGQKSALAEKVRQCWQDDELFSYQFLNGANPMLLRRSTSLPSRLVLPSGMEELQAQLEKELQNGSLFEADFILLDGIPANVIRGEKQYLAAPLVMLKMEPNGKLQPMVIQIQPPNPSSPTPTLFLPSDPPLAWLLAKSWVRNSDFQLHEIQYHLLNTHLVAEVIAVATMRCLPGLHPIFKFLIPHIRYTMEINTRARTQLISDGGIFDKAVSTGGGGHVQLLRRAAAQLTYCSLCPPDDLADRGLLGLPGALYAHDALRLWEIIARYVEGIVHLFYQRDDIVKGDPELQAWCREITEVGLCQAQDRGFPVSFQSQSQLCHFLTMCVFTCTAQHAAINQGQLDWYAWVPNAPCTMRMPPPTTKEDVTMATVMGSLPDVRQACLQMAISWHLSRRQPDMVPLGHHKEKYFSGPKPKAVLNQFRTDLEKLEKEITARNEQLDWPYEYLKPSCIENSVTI
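Purified human 12hLO (150 nM final) in 25 mM Hepes, 0.01% Triton X-100, pH 7.0 was preincubated 15 min at room temperature with compound. Then 40 uM arachidonic acid was added, 30 min. Hydroperoxide was read by Fe-XO absorbance ratio 573/405 nm.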
PINK1 expr mod = changes PINK1 expression | PINK1 immunofluorescence, high-content cytometry, 24 h | Potency, µM (highest dose often 76.6 µM), inactives show top-dose activation (PINK1 increase), most hits filed as activators | 0.2% of 410,000 active | AID 624263; active = well fitted activation curve with a large enough effect; inconclusive = small, poorly fitted or top-dose-only effect; cell line not stated here; note: % of control where 0% means no effect; nearly all actives have a fitted effect of over 65% in size
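Readout is PINK1 immunofluorescence, quantified alongside mitochondrial, cell and nuclear markers by laser-scanning microplate cytometry. Cells from a stable line were exposed to compound titrations (5 concentrations) for 24 hours, with CCCP controls.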
KB-3-1 tox = kills parental KB-3-1 adenocarcinoma cells; KB-3-1 viability, CellTiter-Glo ATP luminescence, 72 h; Potency, µM (series often up to 46.1 µM), usual class: cytotoxic; 1.4% of 400,000 active; AID 1347075; note: % is set by controls: 0 for no effect and ±100 for the full control effect; nearly all actives have a fitted effect of over 60% in size
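Viability of parental KB-3-1 cells, measured by CellTiter-Glo luminescence, followed a 72 h incubation at 37 °C with pinned compounds in phenol-red-free DMEM containing 10% FBS.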
Numbers without * were called inactive; i = inactive; ? = inconclusive; . = no result shown; [ ] = dose if it differs, or a comment. Sampled rows, rich in hits. Any-hit rate of the full collection: about 5.8%. Unless noted, calls come from the whole dose curve; as a rule, active = well fitted curve in the direction sought with a large enough effect; inconclusive = small, poorly fitted or top-dose-only effect, or another doubt; inactive = no such curve, though single readings can be large; an effect the other way counts as inactive or inconclusive. Potency is the fitted concentration of half-maximal effect.

SMILES	KB-V1 cytotox	SW480 rerep	MCF10A rereplic	12-LOX inh	PINK1 expr mod	KB-3-1 tox
CC(NC(=O)c1n[nH]c(=O)c2ccccc12)c1nnc2n1CCCCC2 (centres undefined)	.	.	.	-1.1%	.	.
C=CCNc1nc(N)c(C(=O)c2ccc(Cl)cc2)s1	.	.	.	-65.7%	.	.
Cc1ccc(C)c(OCCCOc2ccc(Cl)cc2/C=N/NC(N)=O)c1	.	.	.	-7.9%	.	.
FC(F)Oc1ccc(C2=Nn3c(nnc3-c3ccccc3Cl)SC2)cc1OCC1CC1	i	-2.4%	0.6%	0.0%	5.4%	i
COc1ccccc1-c1cnc(C(O)c2ccc(C(C)(C)C)cc2)[nH]1 (centres undefined)	20.6µM*	.	.	-11.6%	6.2%	?
Cc1sc(N2CCCC2)nc1-c1ccc(NS(C)(=O)=O)cc1	.	.	.	35.5µM*	.	.
Cc1cccn2c(=O)c3cc(C(=O)NC4CCCCC4C)n(C)c3nc12 (centres undefined)	i	20.6µM*	14.6µM*	7.7%	9.0%	i
N#CC1CC(c2ccc([N+](=O)[O-])cc2)=NN1c1ccc([N+](=O)[O-])cc1 (centres undefined)	?	?	6.51µM*	-6.3%	5.0%	i
CN(C)Cc1nc(SCC(=O)Nc2ccc(I)cc2)c2ccccc2n1	.	.	.	-28.0%	.	.
CC(C)CC(=O)Nc1ccc(C(=O)NNC(=S)NC(=O)C2CCCCC2)cc1	10.3µM*	0.2%	-4.9%	25.6%	.	i
COc1ccc(S(=O)(=O)N2CCCCCC2)cc1C(=O)NCc1cccs1	8.2µM*	0.3%	2.9%	-23.5%	5.8%	i
CC1CCC/C(=C(\C#N)c2nc(-c3cc4ccccc4oc3=O)cs2)C1 (centres undefined)	8.2µM*	-2.1%	16.3%	?	0.1%	?
Cc1cccc(N2CCN(Cc3ccc(Br)o3)CC2)c1C	i	5.4%	6.5%	0.562µM*	16.9%	i
CCOc1ccc(C(=O)NC2C(=O)N3C(C(=O)O)=C(COC(C)=O)CSC23)cc1OCC (centres undefined)	i	-8.7%	16.4µM*	-15.0%	0.9%	i
O=C(CSc1nnc(Cn2nnc(-c3ccccc3)n2)n1-c1ccccc1)Nc1ccc(F)cc1	i	-4.4%	-0.1%	-9.5%	.	i
N#Cc1c(N)n(C2CCCCC2)c2nc3ccccc3nc12	?	8.2µM*	1.03µM*	?	8.0%	?
Cc1cccc(NC(=O)Cc2nc(-c3cc(C)n(-c4cc(C)on4)c3C)cs2)c1	.	.	.	-26.1%	.	.
O=C1OC(c2cc(I)c(O)c(I)c2)(c2cc(I)c(O)c(I)c2)c2ccccc21	.	.	.	10µM*	.	.
CCOc1ccccc1NC(=O)c1cc(C(=O)c2cc(Br)ccc2O)coc1=N	?	?	7.31µM*	?	?	?
Cc1cccc2c1-c1sc(C(=O)NCCCN3CCC(C)CC3)cc1CO2	i	29.1µM*	23.1µM*	-27.5%	-1.0%	?
Nc1nccnc1C(=O)Nc1ccc(C(=O)NCC(F)(F)F)cc1	.	.	.	7.8%	.	.
COC(=O)CCCC1=CC2=CC(=O)C(C)(OC(=O)c3cccs3)C(=O)C2=CN1c1ccccc1 (centres undefined)	i	-0.7%	2.0%	-46.8%	-0.2%	i
Cc1cccc(NCc2ccc(O)c3ncccc23)c1C	i	?	?	5.62µM*	15.8µM*	?
COc1ccc(O)c(/C=C2/SC(=S)N(Cc3ccccc3)C2=O)c1	?	15.3%	13µM*	0.0%	0.1%	?
CCN(CC)C(=O)c1oc2ccc(S(=O)(=O)N3CC(C)CC(C)C3)cc2c1C (centres undefined)	?	-21.4%	?	-12.8%	0.9%	i
SMILES	KB-V1 cytotox	SW480 rerep	MCF10A rereplic	12-LOX inh	PINK1 expr mod	KB-3-1 tox
COc1ccc(Cn2nnc3c(C)n[nH]c(=O)c32)cc1	i	-3.2%	0.1%	149.6%	-0.3%	i
O=C(COC(=O)C1CC2C=CC1C2)Nc1ccc([N+](=O)[O-])cc1 (centres undefined)	i	28.6%	1.9%	-7.9%	16.5%	i
O=C(Oc1cccc(Br)c1)c1cccc2ccccc12	.	.	.	4.8%	.	.
Cc1cc(C)n(-c2nc3ccccc3nc2Nc2ccc(F)c(F)c2)n1	.	.	.	14.9%	.	.
CCCOc1ccc(C2NC(=S)NC(c3ccccc3)=C2C(=O)Nc2ccc(C)cc2)cc1OC (centres undefined)	i	7.5%	?	31.6µM*	0.3%	i
COc1ccccc1/C=C/c1nc(C#N)c(NCc2ccc(F)cc2)o1	.	.	.	-6.0%	.	.
CCOC(=O)c1c(C)[nH]c(C)c1C(=O)COC(=O)c1cccc(C)c1O	16.4µM*	5.2%	?	?	?	i
Cc1ccc(NS(=O)(=O)c2cccc(C(=O)Nc3ccc4oc(C)nc4c3)c2)cc1	.	.	.	0.0%	.	.
Cc1cc(C)c2c(=O)n(CC(=O)Nc3ccc(Cl)cc3)sc2n1	i	?	?	1.26µM*	1.2%	i
CN(CC(=O)NC(=O)NC1CCCCC1)Cc1ccc2ccccc2c1	.	.	.	10.9%	.	.
N#CC(C(=O)NCc1ccccc1)=C1CCCCC1	.	.	.	-24.9%	.	.
Cc1ccc(C)c(N2CCN(C3CCCCC3NS(=O)(=O)c3ccccc3)CC2)c1 (centres undefined)	i	26.7%	?	.	3.1%	16.4µM*
COc1ccc(CN2CC(Oc3ccccc3C(=O)NCc3ccccc3)C2)c(OC)c1	.	.	.	46.2%	.	.
CCCc1c(C(=O)OCC)nnc2c(-c3ccc(Br)cc3)c(C)nn12	.	.	.	-5.9%	.	.
CC(C)(C)C1CCc2onc(C(=O)Nc3ccc(F)cc3F)c2C1 (centres undefined)	23.1µM*	-0.4%	-2.0%	0.0%	4.6%[38.3 µM]	i
COC(=O)c1ccccc1NC(=O)c1nc(S(=O)(=O)Cc2ccccc2)ncc1Cl	i	-4.2%	?	15.7%	1.7%	i
CCOc1ccc(NC(=O)c2cc3cc(C)ccc3[nH]2)cc1	.	.	.	-0.9%	.	.
Cc1ccc(C(NC(=O)Cc2n[nH]c(=O)c3ccccc23)C2CC2)cc1 (centres undefined)	.	.	.	-29.0%	.	.
O=C(CCc1nc2ccccc2oc1=O)OCc1cccc(C(F)(F)F)c1	.	.	.	1.9%	.	.
COc1ccc2c(c1)CCc1c(C(=O)N3CCOCC3)noc1-2	16.4µM*	-2.2%	6.7%	14.7%	-4.3%[38.3 µM]	i
